Screening results as filed in PubChem BioAssay.
Rows were chosen to be rich in hits. Some 3.5% of all compounds tested hit in one or more screens of this group.
Mtb FBA inh – inhibitors of M. tuberculosis fructose-bisphosphate aldolase; inhibition, % at 1 µM; P9WQA3; purified M. tuberculosis FBA, fluorescence read-out; hit rate 2.3% among 360,000; AID 588726; in the data active = inhibition above about 27%;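 also: 0% = vehicle and 100% = reference inhibitor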
Rv3671c inh – inhibits the M. tuberculosis serine protease Rv3671c. inhibition, % at 5.96 µM. hit rate 0.048% among 320,000; in the data active = inhibition above about 38%;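 also: extracellular domain of Rv3671c used as enzyme; 0% = enzyme with DMSO and 100% = no enzyme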
GDH-TPI counter – inhibits GDH-TPI coupling enzymes, artifact for Mtb FBA screen; GDH-TPI coupled enzyme counterscreen, NADH absorbance; hit rate 1.2% among 360,000; inhibition, % at 4.8 µM; in the data active = inhibition above about 30%;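 also: 0% = DMSO wells and 100% = wells lacking the enzyme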
UGM FP inh – Mtb UDP-galactopyranose mutase inhibition; inhibition, % at 10 µM; hit rate 0.06% among 320,000; purified UGM, fluorescence polarization probe displacement; P9WIQ1; in the data active = inhibition above about 10%, passing the limit was not always enough; inconclusive = no clear call, values can overlap the other calls
Target sequence (P9WIQ1 whole entry, looked up): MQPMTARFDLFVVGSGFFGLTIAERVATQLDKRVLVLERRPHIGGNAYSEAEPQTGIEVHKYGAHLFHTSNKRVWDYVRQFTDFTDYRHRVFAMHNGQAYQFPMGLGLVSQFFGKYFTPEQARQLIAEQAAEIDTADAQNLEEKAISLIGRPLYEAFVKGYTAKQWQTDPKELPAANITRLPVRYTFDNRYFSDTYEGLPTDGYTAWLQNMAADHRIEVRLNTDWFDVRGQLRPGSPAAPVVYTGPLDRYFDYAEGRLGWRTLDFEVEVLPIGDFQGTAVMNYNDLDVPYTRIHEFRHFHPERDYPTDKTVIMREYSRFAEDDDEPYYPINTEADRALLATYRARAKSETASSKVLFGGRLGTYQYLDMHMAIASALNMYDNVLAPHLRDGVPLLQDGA
Mtb hypoxia inh – Mtb hypoxia fluorescent reporter inhibition. hit rate 0.1% among 300,000. fluorescence inhibition, % (test concentration not listed). AID 1159583. M. tuberculosis hypoxia-regulated fluorescent reporter, fluorescence; in the data active = fluorescence inhibition mostly above about 23%, no sharp cut-off; inactive = mostly below about 17%
FadD28 FP inh – inhibitors of Mycobacterium tuberculosis FadD28 bisubstrate binding; FadD28 bisubstrate probe binding, fluorescence polarization; inhibition, % at 12.5 µM; hit rate 0.22% among 360,000; in the data active = inhibition above about 8.5%, passing the limit was not always enough; inconclusive = no clear call, values can overlap the other calls
The depositor's hits bear a star; ? = inconclusive; . = no result shown; + = active, no number.

SMILES	Mtb FBA inh	Rv3671c inh	GDH-TPI counter	UGM FP inh	Mtb hypoxia inh	FadD28 FP inh
C(=NN=C(NN=Cc1cccs1)NN=Cc1cccs1)c1cccs1	1.7	.	43.6*	.	14.5	1.0
CCCn1c(NC(=O)c2cccc(S(=O)(=O)N3CCCC3)c2)nc2ccccc21	-3.0	-18.6	34.9*	0.3	-5.2	-1.5
COc1ccc(CNC(=O)CC(C)=NNC(=O)c2ccccc2OC)cc1	.	.	.	.	3.9	.
O=C(NNC(=O)C1[C@H]2CCCC[C@@H]12)c1ccc(=O)oc1 (stereo not given in full)	14.3	0.1	39.3*	-0.6	-8.0	1.2
Nc1ccc2oc(-c3ccc4nc[nH]c4c3)nc2c1	5.8	5.0	31.0*	4.5	12.3	-5.7
COc1ccccc1N1C(=O)NC(=O)/C(=C/c2ccc([N+](=O)[O-])s2)C1=O	.	-8.7	.	2.8	14.1	.
CN(C)C=C(C(=O)c1ccc(F)cc1)S(=O)(=O)c1ccc(F)cc1	.	.	.	.	-2.0	.
Cn1nc(C(=O)Nc2cc(Cl)ccc2N2CCCC2)c2ccccc2c1=O	0.0	-13.1	4.5	17.0*	-9.4	-2.6
COc1ccc(OC)c(S(=O)(=O)NN=Cc2cn(CC(N)=O)c3ccccc23)c1	.	.	.	.	-6.2	.
COc1ccc(C=NNC(=O)CN(c2ccc(OC)cc2)S(=O)(=O)c2ccccc2)cc1	.	.	.	.	0.0	.
Cc1ccc(-c2nc3ccccc3nc2Cl)cc1	1.4	-8.6	2.5	4.7	4.2	-4.8
CCOC(=O)C(=CNc1ncccc1C)C(=O)OCC	-0.6	2.5	38.0*	-0.6	-2.2	-0.1
COc1ccccc1NC=C1C(=O)OC(C)(C)OC1=O	-1.9	-1.8	46.8*	2.5	0.3	0.0
Cc1cc(-c2ccccc2)nc(NN=Cc2ccc(N(C)C)cc2)n1	.	.	.	.	-5.0	.
CC(C)(C)c1ccc(NC(=O)C(=O)C2C(=O)Nc3ccccc32)cc1 (stereo not given)	3.1	4.2	-0.9	-2.3	1.5	27.4*
COc1ccc(-c2ccc3[nH]c4c(c3c2)CCN2C(=O)[C@@H]([C@H](C)O)[C@@H](N(C)C(=O)Nc3cc(Cl)cc(Cl)c3)C[C@@H]42)cc1	1.6	.	20.4	.	.	40.6*
COCCN1CCn2c(nc3cc(NC(=O)c4cccs4)ccc32)C1	-0.1	-4.5	23.9	2.7	6.7	-1.9
CC(C)n1c(O)c(C=NCc2ccccc2)c(=O)[nH]c1=S	-4.3	-0.4	39.9*	-0.1	7.9	-4.0
Nc1nc2ccc(O)cc2s1	4.9	2.5	2.4	1.6	.	0.6
Cn1c(N)c(N=O)c(=O)n(C)c1=S	-2.0	.	43.0*	.	5.2	-0.6
CCC1(C)Cc2ccccc2-c2nc(NCCO)n(-c3ccc(C)cc3)c(=O)c21 (stereo not given)	162.7*	0.8	16.6	1.0	.	0.4
NS(=O)(=O)c1ccc(N2N=C(c3ccccc3)CC2c2ccccc2Br)cc1 (stereo not given)	+	.	20.8	.	-6.4	-1.9
O=C(NN=Cc1cccnc1)c1cc2ccccc2o1	.	.	.	.	6.7	.
COCCn1c(=NC(=O)/C=C/c2cccs2)sc2cc(NC(C)=O)ccc21	0.3	-20.2	31.0*	-0.1	5.8	-1.8
O=c1nc(/C=C/c2ccc(Cl)cc2Cl)cc(C(F)(F)F)[nH]1	2.3	.	41.4*	-2.4	9.0	-1.0
SMILES	Mtb FBA inh	Rv3671c inh	GDH-TPI counter	UGM FP inh	Mtb hypoxia inh	FadD28 FP inh
CC(=O)Nc1cccc(-c2nc3ccccc3o2)c1	7.3	-2.0	-6.5	1.9	5.0	0.1
COC(=O)c1ccc(COc2ccccc2C=NNS(=O)(=O)c2ccccc2)cc1	.	.	.	.	2.0	.
O=C(CCCOc1ccc(Cl)cc1Cl)NN=Cc1ccccc1	.	.	.	.	-2.7	.
O=C(Nc1ccc2nc(-c3ccc(Br)o3)[nH]c2c1)c1ccco1	1.2	-2.5	39.8*	2.0	.	-4.6
CC1(C)C=C(c2ccc(C=O)s2)CC(C)(C)N1	-0.8	1.5	39.5*	1.2	.	-1.7
Cc1ccccc1NC(=O)CCc1c(C)nn(-c2ccc(N3CCOCC3)nn2)c1C	3.0	-3.9	6.6	-2.3	-3.8	-2.0
